The text below walks through data of PubChem BioAssay (NCI).

Some test systems named below: HCT-15 colon; HT29 colon; SNB-75 CNS; SNB-19 CNS; PC-3 prostate; SK-MEL-5 melanoma; UACC-62 melanoma; LOX IMVI melanoma; SK-MEL-28 melanoma; SK-MEL-2 melanoma; EKVX NSCLC; SN12C renal; UO-31 renal; TK-10 renal; ACHN renal; CAKI-1 renal; A498 renal; CCRF-CEM leukemia; U251 CNS; MOLT-4 leukemia.
Assay in all cases: NCI-60 one-dose screen, 48 h (100 = growth as untreated, 0 = no growth, -100 = all killed)
Holding throughout (conditions): 10 µM

About 83,000 compounds went through this panel and 20% of them were active in at least one assay; those are over-represented in the sample as a whole.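 A percent growth of 40 corresponds to 60% growth inhibition; 0 means no net growth; -100 means all cells died. Active threshold: below 10.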 Values without a mark were called inactive. The source made the active and inactive calls.

With `O=C(Nc1ccc(OCC(=O)c2ccccc2)cc1)Nc1ccc(Cl)c(C(F)(F)F)c1`, the growth in the assay with HCT-15 colon was 17.8%; in the assay on HT29 colon, 29.3%; in the assay on SNB-75 CNS, 3.5% (active); with SNB-19 CNS, 15.7%; with PC-3 prostate, 6.92% (active); in the assay with SK-MEL-5 melanoma, -61.2% (active). The growth in the assay on UACC-62 melanoma is -21.3% (active); in the assay with LOX IMVI melanoma, -24.4% (active); with SK-MEL-28 melanoma, 4.82% (active); in the assay with SK-MEL-2 melanoma, -53.7% (active); in the assay on EKVX NSCLC, 17.2%; in the assay on SN12C renal, 24.9%. The growth is 17.6% in the assay with UO-31 renal; 49.2% in the assay with TK-10 renal; 18.1% in the assay with ACHN renal; 20.2% in the assay with CAKI-1 renal; 17.1% with A498 renal; 9.86% (active) with CCRF-CEM leukemia.

Regarding `CN1CCN(Cc2ccc(NC(=O)c3cncc(C#Cc4cnc5ccc(N[C@@H]6CCOC6)nn45)c3)cc2C(F)(F)F)CC1`, the growth in the assay with HCT-15 colon was -85.6% (active); in the assay with HT29 colon, -44.4% (active); with SNB-75 CNS it was -96.1% (active); with SNB-19 CNS, -100% (active); with U251 CNS, -82.3% (active); with PC-3 prostate it was -46.9% (active). In addition, the growth in the assay with UACC-62 melanoma was -90% (active); in the assay with LOX IMVI melanoma, -100% (active); in the assay on SK-MEL-28 melanoma, -95.3% (active); in the assay with SK-MEL-2 melanoma, -94.3% (active); with EKVX NSCLC, -99.6% (active); in the assay on SN12C renal, -98.6% (active). The growth in the assay with UO-31 renal was -98.6% (active); in the assay on TK-10 renal, -82.2% (active); in the assay with ACHN renal, -100% (active); in the assay on CAKI-1 renal, -98.1% (active); in the assay with A498 renal, -97.6% (active); in the assay with CCRF-CEM leukemia it was -4.84% (active). For the same compound, in the assay on MOLT-4 leukemia, the growth is -19% (active).

With `C/C(=N\N=C\c1ccc(Cl)c([N+](=O)[O-])c1)c1ccc2c(c1)Nc1ccccc1S2`, the growth in the assay on HCT-15 colon was 50.8%; in the assay with HT29 colon, 35.5%; in the assay with SNB-75 CNS, 109%; in the assay on SNB-19 CNS, 31.2%; in the assay with U251 CNS, -35% (active); in the assay with PC-3 prostate, 13.5%. Also, the growth in the assay with UACC-62 melanoma was 38.8%; in the assay on LOX IMVI melanoma it was 37.2%; in the assay with SK-MEL-28 melanoma, 60.9%; in the assay with SK-MEL-2 melanoma, 69.4%; in the assay on EKVX NSCLC, 48%; in the assay on SN12C renal, 37.2%. Further, the growth with UO-31 renal was 76.9%; with TK-10 renal it was 77%; in the assay with ACHN renal, 45.6%; in the assay with CAKI-1 renal, 60.3%; in the assay on A498 renal, 91.8%; in the assay on CCRF-CEM leukemia, 56.4%. For the same compound, the growth in the assay on MOLT-4 leukemia was 40.3%.

For `CCN1CCN(Cc2ccc(NC(=O)c3cccc(-n4cc(-c5ccc(NC(C)=O)nc5)nn4)c3)cc2C(F)(F)F)CC1`, the growth with HCT-15 colon is 83.9%; with HT29 colon, 61.7%; with SNB-75 CNS it was 104%; in the assay on SNB-19 CNS, 122%; in the assay on U251 CNS it was 86.6%; in the assay on PC-3 prostate, 112%. Moreover, the growth with UACC-62 melanoma was 82.4%; with LOX IMVI melanoma, 72.4%; with SK-MEL-28 melanoma, 53.3%; with SK-MEL-2 melanoma it was 106%; in the assay with EKVX NSCLC, 105%; with SN12C renal, 95.9%. For the same compound, the growth in the assay on UO-31 renal was 107%; with TK-10 renal, 149%; with ACHN renal, 109%; in the assay on CAKI-1 renal, 88.9%; with A498 renal, 213%; with CCRF-CEM leukemia, 39.2%. In the assay with MOLT-4 leukemia, the growth is 80.3%.

On to `CN1C(=O)N(C)C2SC(N/N=C/c3ccccc3F)=NC21` (stereo not drawn), for which the growth was 28.2% in the assay on HCT-15 colon; 28.2% in the assay with HT29 colon; 91.1% in the assay on SNB-75 CNS; 63.4% in the assay with SNB-19 CNS; 51.2% in the assay with U251 CNS; 81.5% in the assay with PC-3 prostate. Moreover, the growth in the assay with UACC-62 melanoma is 26.8%; in the assay with SK-MEL-28 melanoma, 69.2%; with SK-MEL-2 melanoma, 56.4%; in the assay on EKVX NSCLC, 86.4%; with SN12C renal, 71.3%; in the assay on UO-31 renal, 60.6%. Besides, the growth was 83.6% in the assay on TK-10 renal; 85.5% in the assay on ACHN renal; 67.4% in the assay with CAKI-1 renal; 82.4% in the assay on A498 renal; 67.3% in the assay on CCRF-CEM leukemia; 44.5% in the assay on MOLT-4 leukemia.

Consider `COc1cc(/C=N/NC(=O)c2ccc3nc(-c4ccc(Cl)cc4)[nH]c3c2)cc(OC)c1OC`, for which the growth in the assay with HCT-15 colon is 55.7%; in the assay on HT29 colon, -50.2% (active); with SNB-75 CNS it was -47.5% (active); with SNB-19 CNS, -94.1% (active); with U251 CNS, -86.6% (active); with PC-3 prostate, -41.6% (active). The growth was -76.7% (active) with UACC-62 melanoma; -81.1% (active) in the assay with LOX IMVI melanoma; -17.3% (active) in the assay with SK-MEL-2 melanoma; 9.25% (active) in the assay on EKVX NSCLC; 58.9% with UO-31 renal; 37.4% in the assay on TK-10 renal. Also, the growth in the assay on ACHN renal is 30.1%; in the assay on CAKI-1 renal, 2.87% (active); in the assay with A498 renal it was -31.1% (active); with CCRF-CEM leukemia, -4.37% (active); in the assay on MOLT-4 leukemia, 3.96% (active).

In the case of `CCCn1c(O)c(N=Nc2nc(-c3cc4ccccc4oc3=O)cs2)c2cc(Br)ccc21`, the growth with HCT-15 colon is 90.4%; in the assay on HT29 colon, 110%; in the assay on SNB-75 CNS, 94.7%; in the assay on SNB-19 CNS, 90.3%; in the assay on U251 CNS, 86%; in the assay with PC-3 prostate, 96.3%. The growth in the assay with UACC-62 melanoma was 94.4%; in the assay on LOX IMVI melanoma, 83.6%; with SK-MEL-28 melanoma it was 101%; in the assay with SK-MEL-2 melanoma, 102%; with EKVX NSCLC, 92.8%; with SN12C renal it was 95.2%. For the same compound, the growth in the assay on UO-31 renal was 85.1%; in the assay on TK-10 renal, 125%; in the assay on ACHN renal, 91.1%; in the assay with CAKI-1 renal, 96.4%; in the assay with A498 renal, 130%; with CCRF-CEM leukemia it was 98.9%. For the same compound, the growth in the assay on MOLT-4 leukemia is 107%.

Regarding `O=c1oc2ccccc2cc1-c1csc(N=Nc2c(O)[nH]c3ccc(Br)cc23)n1`, the growth with HCT-15 colon is 97%; in the assay with HT29 colon, 109%; in the assay on SNB-75 CNS, 96.1%; in the assay with SNB-19 CNS it was 29%; with U251 CNS, 40.4%; in the assay on PC-3 prostate, 89.1%. Besides, the growth in the assay on UACC-62 melanoma is 78.1%; in the assay on LOX IMVI melanoma it was 62.8%; in the assay on SK-MEL-28 melanoma it was 105%; in the assay on SK-MEL-2 melanoma, 60.3%; with EKVX NSCLC it was 73.7%; with SN12C renal it was 85.3%. Also, the growth in the assay with UO-31 renal is 82.7%; in the assay with TK-10 renal, 86.8%; in the assay on ACHN renal it was 48.8%; with CAKI-1 renal, 84.5%; in the assay with A498 renal, 54.1%; in the assay on CCRF-CEM leukemia it was 99.8%. In addition, the growth with MOLT-4 leukemia was 103%.
